GLS inh: glutaminase GLS (human) inhibition | O94925 | Potency, µM (titrated, usually from 45.5 µM), most hits filed as inhibitors | GLS enzymatic activity, qHTS titration | AID 624170 | 410,000 compounds, 0.21% hits
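Two-point fluorescence kinetic (t0, 30 min RT) for hKGA; glutamate detected via glutamate oxidase–HRP–Amplex Red. Substrate: 1 mM L-glutamine solution; buffer 45 mM KH2PO4, pH 8.2.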
GCN5L2 inh: inhibitors of human GCN5L2 histone acetyltransferase; 390,000 compounds, 0.21% hits; Potency, µM (doses to about 58.9 µM), actives largely listed as inhibitors; GCN5L2 HAT assay, ThioGlo1 CoA-SH fluorescence; Q92830
Target sequence (Q92830 whole entry, looked up): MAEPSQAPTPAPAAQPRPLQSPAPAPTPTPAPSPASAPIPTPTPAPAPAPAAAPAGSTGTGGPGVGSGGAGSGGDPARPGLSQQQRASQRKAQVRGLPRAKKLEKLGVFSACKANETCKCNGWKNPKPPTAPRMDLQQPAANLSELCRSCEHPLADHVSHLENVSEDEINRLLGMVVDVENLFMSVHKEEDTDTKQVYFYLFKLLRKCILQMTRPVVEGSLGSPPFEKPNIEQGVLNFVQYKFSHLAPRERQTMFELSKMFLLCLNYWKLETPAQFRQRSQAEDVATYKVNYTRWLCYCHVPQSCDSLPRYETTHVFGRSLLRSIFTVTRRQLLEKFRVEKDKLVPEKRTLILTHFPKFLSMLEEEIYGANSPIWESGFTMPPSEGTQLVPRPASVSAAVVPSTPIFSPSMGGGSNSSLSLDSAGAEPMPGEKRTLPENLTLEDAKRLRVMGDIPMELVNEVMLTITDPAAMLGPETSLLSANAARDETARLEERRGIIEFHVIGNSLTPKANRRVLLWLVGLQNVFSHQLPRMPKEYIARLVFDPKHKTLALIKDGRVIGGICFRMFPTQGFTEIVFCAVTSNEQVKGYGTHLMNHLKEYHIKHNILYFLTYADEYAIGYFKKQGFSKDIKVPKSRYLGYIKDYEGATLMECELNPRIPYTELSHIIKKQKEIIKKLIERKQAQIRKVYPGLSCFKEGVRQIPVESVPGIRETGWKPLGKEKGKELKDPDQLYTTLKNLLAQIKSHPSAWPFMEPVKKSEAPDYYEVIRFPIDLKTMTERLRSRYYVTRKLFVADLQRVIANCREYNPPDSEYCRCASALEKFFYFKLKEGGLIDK
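Enzyme at 20nM final was mixed with library compounds for 15 min at room temperature. Peptide H3(1-25) at 75uM, acetyl-CoA at 70uM and ThioGlo1 at 50uM were then added. Plates were read immediately and after 20 min (Ex340nm/Em540nm).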
USP2a inh: inhibitors of human ubiquitin-specific protease USP2a; 330,000 compounds, 0.01% hits; Potency, µM (titrated, usually from 38.3 µM), most hits filed as inhibitors; O75604; USP2 core, Ub-CHOP2 coupled fluorogenic reporter, 485/531
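USP2 core (10nM final) preincubated 30min RT with compound in 20mM Tris-HCl pH 8.0, 2mM CaCl2, 2mM beta-mercaptoethanol, 0.05% CHAPS; 25nM Ub-CHOP2 plus 25nM reporter substrate added, fluorescence (Ex485/Em531) read after 60min.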
PGK inhibitor: T. brucei PGK inhibition. P07378. PGK/GAPDH coupled, Kinase-Glo luminescence, 60 min. Potency, µM (doses to about 57.5 µM), hits mostly inhibitors. 380,000 compounds, 0.043% hits; also: nearly all actives have a fitted effect of over 60% in size
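Luminescent ATP detection (Kinase-Glo Plus) follows a 60-minute room-temperature incubation, with wells lacking PGK as controls. Buffer: 100 mM TEA (pH 7.6), 5 mM MgCl2, 0.01% Tween-20. Coupling enzyme GAPDH (100 nM final) supplies unstable 1,3-BPG in-well.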
Tb PFK block: T. brucei PFK enzyme inhibition; O15648; T. brucei PFK, ADP-Glo luminescence; Potency, µM (series often up to 57.5 µM), actives largely listed as inhibitors; 330,000 compounds, 0.17% hits; AID 485367; also: nearly all actives have a fitted effect of over 60% in size
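ADP-Glo luminescence quantified ADP after 45 min at room temperature, with 1.25 nM T. brucei PFK, 0.1 mM ATP and 0.5 mM fructose-6-phosphate in pH 8.0 TEA buffer. qHTS titrations up to 57 µM; curves classified by quality.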
Large screens that a line does not name were inactive; ! = a repeat was not active. Hits are enriched below; roughly 0.52% of the tested compounds scored in any of these assays. Calls follow the shape of the dose curve; as a rule, active = well fitted curve in the direction sought with a large enough effect; inconclusive = small, poorly fitted or top-dose-only effect, or another doubt; inactive = no such curve, though single readings can be large; an effect the other way counts as inactive or inconclusive.

C=CCSc1nnc(-c2nnc(SCC=C)n2-c2ccccc2)n1-c1ccccc1	GCN5L2 inh 31.6µM
O=C(Cc1cc(=O)oc2cc(O)ccc12)NC(Cc1ccc(Cl)cc1)C(=O)O (stereo not drawn)	GCN5L2 inh 28.2µM
CN(C)Cc1cc(O)c(CN(C)C)cc1O	GLS inh 14µM, Tb PFK block inconclusive
CCOc1ccc(/C=N/n2cc(-c3ccccc3)[nH]c2=S)cc1	Tb PFK block inconclusive
CN(C)C(=O)c1ccc(Nc2nnc(-c3ccc(O)cc3)c3ccccc23)cc1	GLS inh 11µM
CCC(=O)NC1=C(Nc2ccc(N)cc2)C(=O)c2ccccc2C1=O	GLS inh 7.08µM
Cc1c(O)ccc2c(CC(=O)N[C@@H](Cc3ccc(O)cc3)C(=O)O)cc(=O)oc12	none
Cc1c(CCC(=O)O)c(=O)oc2cc3occ(C(C)(C)C)c3cc12	none
O=C(N/N=C/c1cccc(F)c1)c1cc(-c2ccco2)nc2ccccc12	GLS inh 13µM, GCN5L2 inh inconclusive, USP2a inh inconclusive, PGK inhibitor inconclusive
CC(C)CC(NC(=O)CNC(=O)C(Cc1ccc(O)cc1)NC(=O)C(CO)NC(=O)C(Cc1c[nH]c2ccccc12)NC(=O)C(Cc1cnc[nH]1)NC(=O)C1CCC(=O)N1)C(=O)NC(CCCN=C(N)N)C(=O)N1CCCC1C(=O)NCC(N)=O (stereo not drawn)	none (no result: GCN5L2 inh, USP2a inh, PGK inhibitor, Tb PFK block)
CC1CCCN(S(=O)(=O)c2ccc3c(c2)C(C)(C)C(=O)N3C)C1 (stereo not drawn)	GCN5L2 inh 28µM
CCOc1ccc(NC(=O)c2cnn(-c3ccc(C)c(C)c3)c2C2CCN(C(=O)OC(C)(C)C)CC2)cc1	none (no result: USP2a inh, Tb PFK block)
COCCNC(=S)N/N=C(\C)c1ccc(O)cc1	none
COc1cc(C=NCc2ccccc2)ccc1O	none (no result: GCN5L2 inh, USP2a inh, Tb PFK block)
Cc1cc2c(s1)c(C#N)c(C(=O)NCc1ccccc1F)n2C	none (no result: GLS inh, PGK inhibitor)
Cc1ccc(SCC(=O)Nc2cccc(C)c2)cc1	none
Cc1ccccc1CNC(=O)c1cccc(NC(=O)N2CCSc3ncccc32)c1	none (no result: USP2a inh, Tb PFK block)
CCOc1cc2sc(N3CCC(C(=O)Nc4ccc(C)cc4C)CC3)nc2cc1Br	none (no result: USP2a inh, Tb PFK block)
CN(C)C1CCN(CCCOc2ccc(-c3ccc(C#N)cc3)cc2)C1 (stereo not drawn)	none (no result: GLS inh, USP2a inh, PGK inhibitor, Tb PFK block)
COc1ccc2[nH]c(=O)cc(C(=O)O)c2c1	GLS inh 14µM
Cc1[nH][nH]c(=O)c1C(c1ccc(O)c(Br)c1)c1c(C)[nH][nH]c1=O	GLS inh 13µM
CCCNC(=O)CCc1cc(C(C)(C)C)c(O)c(C(C)(C)C)c1	none
O=C(CCn1cccn1)Nc1ccc(Br)cc1F	none (no result: USP2a inh, Tb PFK block)
COc1ccc(C(c2c(N)[nH]c(=S)[nH]c2=O)c2c(N)[nH]c(=S)[nH]c2=O)cc1	GLS inh 11.2µM
Cc1[nH]n(-c2ccccc2)c(=S)c1C=Nc1ccc([N+](=O)[O-])cc1	GCN5L2 inh 7.9µM, Tb PFK block inconclusive
COc1ccc2c(c1)c1c(c(=O)n(-c3cc(Cl)ccc3C)c(=O)n1Cc1ccc(F)cc1)n2C	none (no result: USP2a inh, Tb PFK block)
Cc1cccc(CS(=O)(=O)CC2Nc3ccc(C(=O)NCc4ccccc4)cc3NC2=O)c1 (stereo not drawn)	GLS inh 10µM (no result: USP2a inh, Tb PFK block)
Cc1ccc(SCC(=O)Nc2ccc(C(=O)Nc3ccc(O)cc3)cc2)cc1	USP2a inh 11µM
O=C1C2CCCN2C(=O)N1CCCN1CCN(c2cccc(Cl)c2)CC1 (stereo not drawn)	none
CCc1nc(Nc2ccc(O)cc2)c2oc3ccccc3c2n1	GLS inh 4.5µM
NC[C@@H]1O[C@@H](O[C@H]2[C@@H](O)[C@H](O[C@@H]3[C@@H](O)[C@@H](N)C[C@H](N)[C@H]3O[C@H]3O[C@H](CN)[C@@H](O)[C@@H](O)[C@H]3N)O[C@H]2CO)[C@H](N)[C@@H](O)[C@@H]1O	none (no result: GCN5L2 inh, USP2a inh, PGK inhibitor, Tb PFK block)
COC(=O)/C=C/c1cc(O)ccc1O	none (no result: GLS inh, USP2a inh, PGK inhibitor, Tb PFK block)
CC(C)(C)c1cc(CCC(=O)NCCc2ccccn2)cc(C(C)(C)C)c1O	GLS inh 10µM
CNC(=O)c1cc(Nc2nnc(-c3ccc(O)cc3)c3ccccc23)ccc1OC	GLS inh 11µM
COc1ccc(OC)c(-c2csc(NC(=O)COC(=O)C3CCC3)n2)c1	none
COCCCNC(=O)c1oc2c(c1C)-c1nn(Cc3ccccc3Cl)cc1CC2	none (no result: USP2a inh, Tb PFK block)
C/C(=N\NC(=S)Nc1ccccc1C)c1ccc(O)cc1	GLS inh 10µM
CN1[C@@H]2CCC[C@@H]1CC(NC(=O)c1nn(C)c3ccccc13)C2 (stereo partly drawn)	none (no result: GCN5L2 inh, USP2a inh, PGK inhibitor, Tb PFK block)
CCCCCn1c(=O)[nH]c2cc(C(=O)N3CCN(c4cccc(C)c4)C(C)C3)ccc2c1=O (stereo not drawn)	none (no result: USP2a inh, Tb PFK block)
O=C(O)C(O)c1ccco1 (stereo not drawn)	GLS inh inconclusive, PGK inhibitor 14µM, Tb PFK block 4.8µM
O=C1CC(NC2CCN(C(=O)c3cccc(F)c3)CC2)C(=O)N1 (stereo not drawn)	GLS inh 11µM, Tb PFK block inconclusive
N#CC1=C2SCN(c3ccccc3)CN2C(=O)CC1c1ccccc1Cl (stereo not drawn)	GCN5L2 inh 28.2µM
N#C/C(=C1/SC[C@@H](c2ccc(Cl)cc2Cl)S1)n1ccnc1	none (no result: GCN5L2 inh, USP2a inh, PGK inhibitor, Tb PFK block)
CCOC(=O)c1[nH]c2ccc(OC)cc2c1NS(=O)(=O)c1ccc(Cl)s1	GLS inh 7.08µM
O=C(Cc1cc(=O)oc2cc(O)ccc12)NCC1CCC(C(=O)O)CC1 (stereo not drawn)	GCN5L2 inh 28.2µM
N#CC1=C2SCN(c3ccccc3)CN2C(=O)CC1c1c(Cl)cccc1Cl (stereo not drawn)	GCN5L2 inh 11.2µM
NCCCNCCCCNC(=O)C(O)NC(=O)CCCCCCN=C(N)N (stereo not drawn)	none (no result: GCN5L2 inh, USP2a inh, PGK inhibitor, Tb PFK block)
CCOC(=O)COc1ccc2c(C)c(CCN(CC)CC)c(=O)oc2c1	none (no result: GCN5L2 inh, USP2a inh, PGK inhibitor, Tb PFK block)
O=C(N/N=C/C1=C(N2CCOCC2)C(=C\c2ccccc2)/CC1)Nc1ccccc1	none
Cc1ccc(CNc2nc3ccccc3n3c(C)nnc23)cc1	none (no result: USP2a inh, Tb PFK block)
COc1ccccc1CCNC(=O)Cc1c(C)c2cc(Cl)c(O)cc2oc1=O	GCN5L2 inh 32µM (no result: USP2a inh, Tb PFK block)
CCOCCCNC(=O)NC(C)c1c(-n2cccc2)sc2c1CCN(CC)C2 (stereo not drawn)	GLS inh inconclusive (no result: USP2a inh, Tb PFK block)
O=c1nc(/C=C/c2ccc(O)c(O)c2)oc2ccccc12	GLS inh 5.62µM, Tb PFK block inconclusive
O=C(O)CN1C(=O)/C(=C\c2ccccc2OCc2ccc(Cl)cc2Cl)SC1=S	GCN5L2 inh 18µM, USP2a inh inconclusive

Source: PubChem
